In the supplement of paper PMC10849652:
Of roughly 7,900 targets only a part is listed; those with a hit were picked by preference. About 0.6% of all pairs of compound and target were hits. Unmarked numbers belong to inactive results.

Compound: CC1=NC(=CC=C1)C2=C(N=C(N2)C(C)(C)C)C3=CC4=NC=CN=C4C=C3
Assay: log2 fold change, soluble protein after heating vs DMSO (PISA); higher = thermal stabilisation; K562 cells, 10 uM, 30 min; active = over 0.2 and 3.5 SD of the protein, either way, in both replicates (recomputed)
How it was run: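 K562 cells at 2×10^6 cells/mL were given 10 μM compound for 30 min. Aliquots then went through 3 min of heating across 48°C-58°C, were pooled, and were extracted in PBS with 0.5% NP-40 at 4°C, and the supernatant after 21,000xg for 90 min was quantified by TMTpro 16plex LC-MS/MS with channel sums equalised. Thermal stability relative to control samples, from duplicates, is given as log2 fold change.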

Chain of UniProt Q9BRP1 (Q9BRP1 whole entry, looked up): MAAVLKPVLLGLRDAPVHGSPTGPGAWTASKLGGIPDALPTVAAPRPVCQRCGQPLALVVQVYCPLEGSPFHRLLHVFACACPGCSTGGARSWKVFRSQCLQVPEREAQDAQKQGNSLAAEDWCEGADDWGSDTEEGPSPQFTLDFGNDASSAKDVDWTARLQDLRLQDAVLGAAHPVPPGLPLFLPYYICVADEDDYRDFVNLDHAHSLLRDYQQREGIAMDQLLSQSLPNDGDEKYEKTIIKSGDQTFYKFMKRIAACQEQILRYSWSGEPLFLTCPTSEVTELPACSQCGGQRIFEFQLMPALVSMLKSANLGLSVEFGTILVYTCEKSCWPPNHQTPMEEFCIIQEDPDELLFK
Chain of UniProt Q00577 (Q00577 whole entry, looked up): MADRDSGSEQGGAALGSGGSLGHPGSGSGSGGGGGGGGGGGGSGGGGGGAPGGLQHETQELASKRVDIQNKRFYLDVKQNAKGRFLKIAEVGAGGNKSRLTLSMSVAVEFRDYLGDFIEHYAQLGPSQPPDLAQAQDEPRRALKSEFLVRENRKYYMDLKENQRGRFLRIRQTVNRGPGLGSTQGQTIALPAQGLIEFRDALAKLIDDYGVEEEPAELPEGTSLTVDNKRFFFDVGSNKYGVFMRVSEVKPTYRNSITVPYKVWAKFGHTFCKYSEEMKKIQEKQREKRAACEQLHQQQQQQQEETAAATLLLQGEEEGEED
Chain of UniProt Q92968 (Q92968 whole entry, looked up): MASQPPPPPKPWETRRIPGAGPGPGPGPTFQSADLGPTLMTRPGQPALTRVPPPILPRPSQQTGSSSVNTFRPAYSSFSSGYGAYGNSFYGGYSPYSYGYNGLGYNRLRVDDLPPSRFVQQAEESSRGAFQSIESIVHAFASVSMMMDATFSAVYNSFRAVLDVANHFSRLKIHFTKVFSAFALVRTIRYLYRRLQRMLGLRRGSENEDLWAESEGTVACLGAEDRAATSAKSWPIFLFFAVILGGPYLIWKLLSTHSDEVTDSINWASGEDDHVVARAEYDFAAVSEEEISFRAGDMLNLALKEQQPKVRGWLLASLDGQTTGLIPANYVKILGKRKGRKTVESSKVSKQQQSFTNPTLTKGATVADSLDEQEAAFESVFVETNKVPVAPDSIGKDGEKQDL
Chain of UniProt P15735 (P15735 whole entry, looked up): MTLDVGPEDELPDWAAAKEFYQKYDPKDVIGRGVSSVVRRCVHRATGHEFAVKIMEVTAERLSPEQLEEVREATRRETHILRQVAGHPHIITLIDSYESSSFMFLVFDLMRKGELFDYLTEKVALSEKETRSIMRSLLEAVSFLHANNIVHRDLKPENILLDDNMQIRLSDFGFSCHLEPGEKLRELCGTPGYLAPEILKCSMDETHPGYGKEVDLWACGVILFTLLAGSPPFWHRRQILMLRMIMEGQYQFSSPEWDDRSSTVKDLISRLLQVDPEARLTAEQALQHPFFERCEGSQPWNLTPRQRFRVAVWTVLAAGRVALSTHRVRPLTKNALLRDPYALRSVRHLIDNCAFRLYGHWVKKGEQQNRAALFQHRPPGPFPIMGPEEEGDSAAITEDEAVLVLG
Chain of UniProt O00408 (O00408 whole entry, looked up): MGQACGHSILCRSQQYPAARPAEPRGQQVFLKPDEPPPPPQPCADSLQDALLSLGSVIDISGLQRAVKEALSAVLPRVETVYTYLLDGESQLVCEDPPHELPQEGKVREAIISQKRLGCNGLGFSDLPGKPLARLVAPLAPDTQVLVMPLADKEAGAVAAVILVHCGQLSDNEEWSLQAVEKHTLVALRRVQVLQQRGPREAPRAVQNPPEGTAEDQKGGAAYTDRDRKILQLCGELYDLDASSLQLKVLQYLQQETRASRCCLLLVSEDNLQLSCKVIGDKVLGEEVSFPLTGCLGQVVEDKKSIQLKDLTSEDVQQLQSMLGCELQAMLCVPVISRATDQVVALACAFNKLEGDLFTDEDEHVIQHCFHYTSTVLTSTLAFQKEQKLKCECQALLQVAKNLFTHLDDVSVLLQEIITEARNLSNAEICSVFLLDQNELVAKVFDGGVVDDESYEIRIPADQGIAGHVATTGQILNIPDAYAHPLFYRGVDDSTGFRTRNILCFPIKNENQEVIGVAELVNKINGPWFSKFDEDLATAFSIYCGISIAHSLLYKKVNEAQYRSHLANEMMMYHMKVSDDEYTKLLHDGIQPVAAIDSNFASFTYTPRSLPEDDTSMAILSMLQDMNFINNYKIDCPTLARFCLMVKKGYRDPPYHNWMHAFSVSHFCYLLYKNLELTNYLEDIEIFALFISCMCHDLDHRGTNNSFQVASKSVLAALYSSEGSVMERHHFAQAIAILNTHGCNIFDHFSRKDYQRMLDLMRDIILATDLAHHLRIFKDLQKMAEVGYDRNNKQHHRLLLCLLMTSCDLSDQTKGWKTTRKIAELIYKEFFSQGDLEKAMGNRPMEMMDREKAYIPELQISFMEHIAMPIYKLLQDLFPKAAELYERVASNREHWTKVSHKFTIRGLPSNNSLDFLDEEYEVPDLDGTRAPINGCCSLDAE
Chain of UniProt Q93096 (Q93096 whole entry, looked up): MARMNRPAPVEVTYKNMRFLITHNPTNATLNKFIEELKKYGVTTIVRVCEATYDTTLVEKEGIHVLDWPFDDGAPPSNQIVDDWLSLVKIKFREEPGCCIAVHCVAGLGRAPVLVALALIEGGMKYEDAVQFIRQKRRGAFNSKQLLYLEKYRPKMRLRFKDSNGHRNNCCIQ
Chain of UniProt Q9Y5Y5 (Q9Y5Y5 whole entry, looked up): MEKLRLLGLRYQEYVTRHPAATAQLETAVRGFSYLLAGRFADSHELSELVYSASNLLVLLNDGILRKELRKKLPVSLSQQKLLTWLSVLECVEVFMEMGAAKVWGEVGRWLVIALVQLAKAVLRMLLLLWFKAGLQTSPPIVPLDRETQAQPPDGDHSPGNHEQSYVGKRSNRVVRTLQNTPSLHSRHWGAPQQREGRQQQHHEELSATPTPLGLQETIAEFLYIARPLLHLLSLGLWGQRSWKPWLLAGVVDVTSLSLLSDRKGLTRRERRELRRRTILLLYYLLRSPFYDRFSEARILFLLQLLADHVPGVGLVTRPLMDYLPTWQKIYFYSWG
Chain of UniProt Q08752 (Q08752 whole entry, looked up): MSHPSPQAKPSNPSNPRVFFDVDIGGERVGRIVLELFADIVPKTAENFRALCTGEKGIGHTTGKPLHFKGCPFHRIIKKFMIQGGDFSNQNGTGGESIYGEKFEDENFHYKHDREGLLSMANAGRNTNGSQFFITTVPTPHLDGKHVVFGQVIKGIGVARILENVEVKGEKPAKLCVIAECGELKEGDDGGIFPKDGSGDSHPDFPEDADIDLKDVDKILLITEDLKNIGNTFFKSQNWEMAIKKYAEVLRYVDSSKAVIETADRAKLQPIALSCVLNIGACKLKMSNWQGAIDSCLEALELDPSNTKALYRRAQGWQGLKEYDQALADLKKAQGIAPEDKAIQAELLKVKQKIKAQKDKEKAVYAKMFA
Chain of UniProt P09884 (P09884 whole entry, looked up): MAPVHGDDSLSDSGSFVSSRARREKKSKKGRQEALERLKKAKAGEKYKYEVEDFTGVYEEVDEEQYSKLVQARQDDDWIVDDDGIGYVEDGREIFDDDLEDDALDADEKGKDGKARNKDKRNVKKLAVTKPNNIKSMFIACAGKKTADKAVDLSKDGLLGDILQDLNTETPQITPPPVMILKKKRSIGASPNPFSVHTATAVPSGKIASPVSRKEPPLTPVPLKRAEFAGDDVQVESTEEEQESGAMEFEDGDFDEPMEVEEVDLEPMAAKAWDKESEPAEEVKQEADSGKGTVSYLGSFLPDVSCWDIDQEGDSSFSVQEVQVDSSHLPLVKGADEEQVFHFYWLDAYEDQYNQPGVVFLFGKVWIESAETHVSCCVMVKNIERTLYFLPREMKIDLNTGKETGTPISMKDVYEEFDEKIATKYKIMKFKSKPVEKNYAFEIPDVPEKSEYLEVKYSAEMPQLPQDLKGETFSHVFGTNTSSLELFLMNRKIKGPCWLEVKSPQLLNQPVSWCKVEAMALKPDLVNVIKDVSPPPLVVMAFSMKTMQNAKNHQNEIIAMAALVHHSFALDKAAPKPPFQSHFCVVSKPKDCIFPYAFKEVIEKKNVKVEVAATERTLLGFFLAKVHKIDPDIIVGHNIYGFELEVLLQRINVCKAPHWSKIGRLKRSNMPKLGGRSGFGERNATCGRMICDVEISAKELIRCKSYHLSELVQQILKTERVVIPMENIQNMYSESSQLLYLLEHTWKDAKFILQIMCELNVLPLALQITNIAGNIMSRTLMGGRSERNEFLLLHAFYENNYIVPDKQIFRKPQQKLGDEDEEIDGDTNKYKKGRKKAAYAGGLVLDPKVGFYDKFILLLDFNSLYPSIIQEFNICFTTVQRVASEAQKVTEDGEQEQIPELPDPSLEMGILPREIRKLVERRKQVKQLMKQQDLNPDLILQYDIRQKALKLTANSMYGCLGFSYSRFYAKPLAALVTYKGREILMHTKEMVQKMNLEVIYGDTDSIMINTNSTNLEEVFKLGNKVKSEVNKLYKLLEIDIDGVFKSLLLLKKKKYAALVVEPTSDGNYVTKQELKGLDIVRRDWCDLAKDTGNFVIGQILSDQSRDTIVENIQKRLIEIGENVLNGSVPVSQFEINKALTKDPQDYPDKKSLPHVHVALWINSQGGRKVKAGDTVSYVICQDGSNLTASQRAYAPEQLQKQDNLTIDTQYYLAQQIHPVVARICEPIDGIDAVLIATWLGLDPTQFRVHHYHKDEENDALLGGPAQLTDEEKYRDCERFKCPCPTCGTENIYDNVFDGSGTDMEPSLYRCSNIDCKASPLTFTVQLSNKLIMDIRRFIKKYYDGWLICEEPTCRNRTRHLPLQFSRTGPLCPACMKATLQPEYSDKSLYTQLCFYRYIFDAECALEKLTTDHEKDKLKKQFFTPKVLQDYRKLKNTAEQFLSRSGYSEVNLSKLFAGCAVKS
Chain of UniProt Q9Y3E5 (Q9Y3E5 whole entry, looked up): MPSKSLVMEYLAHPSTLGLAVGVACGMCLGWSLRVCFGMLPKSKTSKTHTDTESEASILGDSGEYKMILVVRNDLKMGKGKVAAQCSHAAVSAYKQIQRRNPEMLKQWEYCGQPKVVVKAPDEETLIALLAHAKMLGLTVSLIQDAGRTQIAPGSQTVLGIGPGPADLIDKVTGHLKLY

Target | log2 fold change
POLR2M (UniProt P0CAP2) | 0
PCID2 (UniProt Q5JVF3) | 0.033
PMPCA (UniProt Q10713) | 0.006
POLA1 (UniProt P09884) | 0.052
PDE2A (UniProt O00408) | -0.019
PDCD4 (UniProt Q53EL6) | 0.016
PURA (UniProt Q00577) | -0.121
PPP1R14A (UniProt Q96A00) | 0.051
PMM2 (UniProt O15305) | -0.009
PTRH2 (UniProt Q9Y3E5) | 0.144
PPP2R5E (UniProt Q16537) | 0.066
PFAS (UniProt O15067) | 0.002
PPP2R5A (UniProt Q15172) | 0.051
PHKG2 (UniProt P15735) | -0.031
PKM (UniProt P14618) | 0.014
PSMD12 (UniProt O00232) | -0.011
PRKAR1B (UniProt P31321) | -0.057
POLR2K (UniProt P53803) | 0.024
PLCB3 (UniProt Q01970) | 0.033

Target | log2 fold change
PLIN2 (UniProt Q99541) | 0.022
POTEI (UniProt P0CG38) | 0.052
PTP4A1 (UniProt Q93096) | 0.023
PI4K2A (UniProt Q9BTU6) | 0.023
POLR3K (UniProt Q9Y2Y1) | -0.014
PEX16 isoform 2 (UniProt Q9Y5Y5) | 0.146
PIGT (UniProt Q969N2) | -0.016
PRKAA1 isoform 2 (UniProt Q13131) | 0.02
PTRHD1 (UniProt Q6GMV3) | 0.022
PPIL2 (UniProt Q13356) | 0.023
PEX13 (UniProt Q92968) | -0.02
PSMD2 (UniProt Q13200) | -0.064
PPID (UniProt Q08752) | 0.005
POLD1 (UniProt P28340) | 0.022
PDCD2L (UniProt Q9BRP1) | 0.068
PRKAB1 (UniProt Q9Y478) | 0.01
PSMD7 (UniProt P51665) | -0.038
PYGL (UniProt P06737) | 0.006
